Rows were chosen to be rich in hits. Some 1.7% of all compounds tested hit in one or more screens of this group.
HEK293 tox: cytotoxicity counter-screen for GLP-1 receptor inverse agonists; AID 624418; HEK293 cAMP-luciferase reporter cells, luminescence, 24 h; Potency, µM (titrated, usually from 38.3 µM), inactives show top-dose activity change, negative = inhibition, hits mostly inhibitors; actives 0.13% (n = 410,000);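 also: loss of luciferase light is scored as toxicity; potency is read from the fitted curve at half-maximal effect; % is scaled to controls: 0 for no effect and ±100 for the full control effect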
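A 23 nL compound transfer followed 12 hours of cell culture at 37 deg C; exposure then lasted 24 hr. Luciferase assay detection reagent was dispensed and plates read for luminescence after a 12 min room-temperature wait.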
PTHR1 ag: PTHR1 (human) receptor agonism; Q03431; HEK293 GP2 PTHR1 cells, GloSensor cAMP luminescence, 1 h; Potency, µM (highest dose often 115 µM), inactives show top-dose activation, hits mostly activators; actives 0.075% (n = 410,000); also: potency is read from the fitted curve at half-maximal effect; nearly all actives have a fitted effect of over 55% in size
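HEK-293-derived GP2 cells expressing PTHR1 and a GloSensor cAMP reporter, 3,000/well, plated overnight, given luciferin plus IBMX (each 0.5 mM as added) for 1 h at 37 °C, then compound for 1 h at 37 °C. Luminescence was read after 15 min at room temperature.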
IDH1 R132H inh: inhibitors of human mutant IDH1 R132H; O75874; IDH1-R132H enzyme, NADPH consumption, diaphorase/resazurin fluorescence; actives 0.093% (n = 390,000); Potency, µM (highest dose often 76.6 µM), without a hit: top-dose activity change, negative = inhibition, actives largely listed as inhibitors; also: potency is read from the fitted curve at half-maximal effect; % is scaled to controls: 0 for no effect and ±100 for the full control effect; nearly all actives have a fitted effect of over 65% in size
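IDH1-R132H (0.5 ug/mL dispensed) in pH 7.5 Tris buffer was preincubated 30 min with compound, then given a substrate mix of 0.016 mM NADPH and 2 mM alpha-KG for 80 min at room temperature; remaining NADPH was read by diaphorase/resazurin fluorescence.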
GLP-1R inv ag: inverse agonists of human GLP-1 receptor. P43220. HEK293 GLP-1R CRE-luciferase, luminescence, 24 h; GLP-1R form is constitutively active. Potency, µM (highest dose often 38.3 µM), inactives show at the highest dose activity change, negative = inhibition, most hits filed as inhibitors. actives 1.6% (n = 410,000). AID 624417; also: potency is read from the fitted curve at half-maximal effect; % is scaled to controls: 0 for no effect and ±100 for the full control effect; nearly all actives have a fitted effect of over 55% in size
Target sequence (P43220 whole entry, looked up): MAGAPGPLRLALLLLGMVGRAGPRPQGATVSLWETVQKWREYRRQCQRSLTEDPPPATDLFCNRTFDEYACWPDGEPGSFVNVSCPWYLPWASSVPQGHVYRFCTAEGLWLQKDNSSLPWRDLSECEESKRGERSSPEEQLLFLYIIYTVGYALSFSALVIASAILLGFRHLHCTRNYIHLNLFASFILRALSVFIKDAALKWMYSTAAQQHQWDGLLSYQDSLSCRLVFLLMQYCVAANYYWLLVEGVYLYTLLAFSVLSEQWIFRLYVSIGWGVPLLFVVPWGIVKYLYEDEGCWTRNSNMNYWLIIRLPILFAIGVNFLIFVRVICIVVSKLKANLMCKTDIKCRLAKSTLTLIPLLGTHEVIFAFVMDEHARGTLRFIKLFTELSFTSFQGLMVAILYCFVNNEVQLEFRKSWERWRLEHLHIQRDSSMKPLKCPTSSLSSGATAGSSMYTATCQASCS
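Using stably transfected HEK293 (constitutively active GLP-1R, cAMP-luciferase reporter), compounds were incubated 24 hr and luciferase measured by luminescence.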
LDHA inh: LDHA (human) enzyme inhibition | P00338 | purified LDHA, NADH/diaphorase-resazurin fluorescence; active compounds read low | activity change, % (values are at about 110 or 230 µM) | actives 0.15% (n = 480,000); in the data active = activity change below about -30%; inconclusive = mostly about -25% to -30%;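 also: plate controls were DMSO wells for no effect and wells without enzyme for full effect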
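Remaining NADH was detected by diaphorase (0.133 mg/mL) converting 37 µM resazurin to fluorescent resorufin, read at 0 and 20 minutes. The preceding 5-minute room-temperature reaction used 2 nM LDHA, 0.2 mM sodium pyruvate and 0.06 mM NADH at pH 7.4.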
GLP1R ag: activates the human GLP-1 receptor; HEK293 GLP-1R CRE-luciferase, luminescence, 4-6 h; cells express a hypersensitive GLP-1R form; Potency, µM (titrated, usually from 45.6 µM), without a hit: at the top dose activation, hits mostly activators; actives 0.007% (n = 380,000); also: potency is read from the fitted curve at half-maximal effect; % of control where 0% means no effect
* hit, by the source's call; i = inactive; ? = inconclusive; · = no result shown; [ ] = remark or other dose. Unless noted, calls follow the shape of the dose curve; as a rule, active = well fitted curve in the direction sought with a large enough effect; inconclusive = small, poorly fitted or top-dose-only effect, or another doubt; inactive = no such curve, though single readings can be large; an effect the other way counts as inactive or inconclusive.

SMILES | HEK293 tox | PTHR1 ag | IDH1 R132H inh | GLP-1R inv ag | LDHA inh | GLP1R ag
O=C(N/N=C(/CC(=O)c1cccs1)C(F)(F)F)c1ccc(O)cc1 | -29% | -17% | -3% | ? | 2 | 4%
N#CC1=C(N)C(C#N)(C#N)C(c2cccnc2)C2CC(c3ccccc3)CC=C12 (stereo unspecified) | 123% | -10% | 13µM* | ? | 12 | -32%
Cc1ccc(C(=O)Nc2ccc(S(=O)(=O)NCc3ccco3)cc2)cc1 | -10% | -31%[57.5 µM] | 8% | 6% | -8 | -1%
CN1CCc2c(sc(NC(=O)c3ccc(S(=O)(=O)N4CCCC4)cc3)c2C(N)=O)C1 | -15% | -19% | 0% | 24% | -15 | 5%
O=[N+]([O-])c1ccc(-[n+]2ccc3ccccc3c2)c([N+](=O)[O-])c1 | 13µM* | -47% | 2%[38.3 µM] | ? | 17 | -10%
NC(=O)N1c2ccccc2C=Cc2ccccc21 | 3% | i | 5% | 7% | -6 | 9%
Cc1ccc(OCc2nc(-c3ccccn3)n[nH]2)cc1 | 2.5µM* | i | 5% | ? | 4 | -2%
O=C1CC(c2ccc3c(c2)OCO3)c2c(n[nH]c2Nc2ccccc2)N1 (stereo unspecified) | · | · | · | · | 0 | ·
CC(C)(C)C1CCc2c(sc(NC(=O)c3ccccc3Cl)c2C(=O)N2CCOCC2)C1 (stereo unspecified) | · | · | · | · | 7 | ·
CCC(=O)Nc1ccc2oc(-c3ccncc3)nc2c1 | · | · | · | · | 16 | ·
COCCNc1oc(-c2ccccc2F)nc1S(=O)(=O)c1ccc2c(c1)OCCO2 | · | · | · | · | 1 | ·
O=C1c2ccsc2SCCN1Cc1c(F)cccc1Cl | 1% | -38% | 13% | 13µM* | -7 | 13%
COc1ccc(C(=O)NC2CC2)cc1OC1CCN(Cc2ccc(F)cc2Cl)CC1 | ? | i | -3% | 10µM* | 4 | -5%
Cc1cccc(C(=O)n2c(=S)nc3cc(C)ccn32)c1 | ? | -29% | 8% | ? | -9 | 4%
COCC(=O)N1C[C@H]2CON(C)[C@H]2C[C@H]1c1cccc(-c2ccccc2OC)c1 | 2% | -24% | 14% | -3% | -31* | 5%
O=C1NC[C@H](Cc2ccccc2)N(C[C@@H]2CCCN2C[C@H](Cc2ccccc2)N2C[C@H](Cc3ccccc3)N(CCc3ccccc3)C(=O)C2=O)C1=O | ? | i | · | ? | -4 | -6%
CCOC(=O)c1c2c(n(C)c1C)C(=O)C(=O)c1ccc(Br)cc1-2 | -23% | -14% | 4% | ? | 20 | 10%
CCC(C)NC(=O)Nc1ccc2nc(N3CCOCC3)cc(C)c2c1 (stereo unspecified) | · | · | · | · | 8 | ·
Clc1cccc(-c2nc3ccccn3c2Nc2ccc3c(c2)OCCO3)c1 | -6% | -25% | -7% | 6.3µM* | 8 | ·
Cc1onc(-c2ccccc2)c1C(=O)Nc1ccccc1NC(=O)c1c(-c2ccccc2)noc1C | -2% | i | 1% | 9% | -4 | -4%
CCCCn1nc(C)c2c(C(F)(F)F)cc(-c3ccc(Br)cc3)nc21 | · | · | · | · | -1 | ·
O=C1C2C3C=CC(O3)C2C(=O)N1Nc1ccccc1 (stereo unspecified) | -4% | i | 3% | 8.9µM* | -12 | 4%
O=C(CN1CCN(C(c2ccccc2)c2ccccc2)CC1)N1N=CCC1c1ccccc1 (stereo unspecified) | -21% | i | -1% | 11µM* | 1 | 9%
CC(=NNC(=S)N1CC2CCC(CC2)C1)c1ccccn1 | 6.3µM* | -58% | -7% | ? | -14 | -5%
COc1ccc(F)cc1C(=O)/C=C/c1cccc(C#N)c1 | · | · | · | · | -1 | ·
SMILES | HEK293 tox | PTHR1 ag | IDH1 R132H inh | GLP-1R inv ag | LDHA inh | GLP1R ag
CCn1c2ccccc2c2cc(CN3CCN(Cc4cc(OC)c(O)c(OC)c4)CC3)ccc21 | -1% | -13% | 12% | 11µM* | 23 | ·
COc1ccccc1NC(=O)C(C)OC(=O)CSCC(=O)Nc1ccc(C)cc1C (stereo unspecified) | -18% | -7% | 6% | -1% | -5 | 2%
Cc1cccc(NC(=O)CSc2nc3ccccc3c3nc(CCc4c(C)n[nH]c4C)nn23)c1 | 5µM* | -21%[57.5 µM] | -22% | ? | -3 | -16%
Cc1oc2c(c1C(=O)c1ccc(Cl)cc1)C(=O)C(=O)c1ccccc1-2 | -9% | i | 19% | 0% | 42 | -11%
CC1CCN(c2ccccc2NC(=S)NC(=O)c2ccco2)CC1 | ? | i | 11% | 10µM* | -5 | 3%
O=C1CCN(Cc2nc(-c3ccc(Cl)cc3)no2)CCN1 | -1% | -19% | -3% | 4.5µM* | -1 | 0%
CCCCNC(=O)COC(=O)Cc1nn(C)c(=O)c2ccccc12 | · | · | · | · | 16 | ·
C=CC[C@H]1CC(C)=C[C@H](CC=C)N1C(=O)c1cc(COc2ccccc2SC)on1 | 14% | -29% | 5% | 8.9µM* | -5 | 13%
COc1ccccc1C(=O)NC(=O)Nc1ccc(-c2cc(C(F)(F)F)nn2-c2ccccc2)cc1 | -5% | -84% | · | -2% | -2 | ·
COc1cc(-c2cc(C(=O)Nc3ccc(S(=O)(=O)Nc4ncccn4)cc3)c3ccccc3n2)cc(OC)c1OC | -10% | i | ? | 10% | -15 | 4%
CCCc1c(CC)c(=N)c2ccccc2n1C | -4% | i | 8% | 5% | -45* | -13%
CN1CCN(CCCNCc2cn(CCC#N)c3ccccc23)CC1 | -5% | i | 3% | -7% | -40* | 10%
CCNc1c(NC(=O)Nc2ccccc2F)c(=O)oc2ccccc12 | · | · | · | · | -2 | ·
COc1ccc(NC(=O)c2nc(S(=O)(=O)Cc3ccccc3)ncc2Cl)cc1 | · | · | · | · | 8 | ·
COc1ccc(NC(=O)c2cc(-c3ccco3)nc3c2cnn3C(C)C)cc1OC(F)F | · | · | · | · | -2 | ·
CCC(C)(C)c1ccc(Oc2ccc(N)cc2)cc1 | -1% | i | 5% | 2.8µM* | -4 | 7%
Oc1ccccc1CNc1cnc2ccccc2c1 | -31% | -57%[57.5 µM] | 4% | 0% | 6 | 8%
CC(NCC(O)COC1CCC(C(C)(C)C)CC1)c1ccccc1 (stereo unspecified) | ? | -7% | -2% | 10µM* | 0 | 3%
Cc1cc(N/N=C/c2ccccc2)nc(NCc2ccccc2)n1 | -32% | i | -1% | ? | -4 | -6%
Cc1cc(-n2c(C)cc(C(=O)CCl)c2C)no1 | ? | -32% | 6% | 10µM* | 2 | -4%

Screening data (PubChem BioAssay)
